# Measured values taken from PubChem BioAssay AID1852 (Sanford-Burnham Center for Chemical Genomics, 2009).
# Among all 2,500 compounds or so, about 1,100 (44%) were called active.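 Rule for the calls: active = inhibition above 50% at 4 µM in the single-point screen; inactive = inhibition of 50% or less.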 The set was probably picked from earlier hits. Some of the results follow.
# Test: TNF-a-driven NF-kB reporter inhibitors, primary screen, selectivity assay for NOD1/NOD2 signaling inhibitor project, cell-based, HEK293T NF-kB-Luc, luminescence (AID 1852)
# Details: TNF-a induced, 14 h, at 4 µM, stronger effect = higher value
row,Structure (SMILES),inhibition
1,Cc1cc(Nc2cccc([N+](=O)[O-])c2)n2c(nc3ccccc32)c1C#N,78.7% (active)
2,CCOC(=O)/C=C/S(=O)(=O)c1ccc(NC(C)=O)cc1,64% (active)
3,COc1ccc(-c2cc(=O)oc3cc(O)ccc23)cc1,2.6% (inactive)
4,O=C(CSc1nc2ccccc2c(=O)n1Cc1ccccc1)Nc1ccc(Br)cc1C(=O)O,53.2% (active)
5,Cc1cc(N2CCOCC2)c2c(N)c(Br)cc(C)c2n1,80.6% (active)
6,Nc1nonc1-n1nnc(C(=O)N/N=C/c2cc(Br)ccc2O)c1CNc1ccccc1,56.5% (active)
7,O=C(CCl)Nc1c2c(nn1-c1ccccc1)CSC2,-6.5% (inactive)
8,COc1ccccc1N1CCN(c2ncc(C(=O)N3CCN(c4cccc(Cl)c4)CC3)c3ccccc23)CC1,21.9% (inactive)
9,O=C(Nc1cccc(NC(=O)c2ccc(-c3cccc(Br)c3)o2)c1)c1ccco1,-15.4% (inactive)
10,CCCCCCCn1ccc(=N)cc1,20.9% (inactive)
11,CC1CCCN(c2ncnc3c2cnn3-c2ccc(Cl)cc2)C1 (stereo not given),45.4% (inactive)
12,COc1cc(/C=C2\COC/C(=C\c3cc(OC)c(OC)c(OC)c3)C2=O)cc(OC)c1OC,106% (active)
13,CN(Cc1ccccc1)C(=S)NC(=O)c1ccc(-c2ccccc2)cc1,105% (active)
14,CS(=O)(=O)c1ccc2nc(NC(=O)CCS(=O)(=O)c3ccccc3)sc2c1,36.3% (inactive)
15,O=C(Cc1ccc(Br)cc1)Nc1ncc([N+](=O)[O-])s1,23.8% (inactive)
16,O=C(NCCCSc1ccccc1)c1cc(Cl)ccc1O,80.1% (active)
17,COc1ccc(C(=O)NC2CCCc3c2cnn3-c2ccccc2F)cc1OC (stereo not given),33.4% (inactive)
18,COc1ccc2c(C(=O)CCl)c[nH]c2c1,66.7% (active)
19,C/C(=N\NC(=O)c1nnn(-c2nonc2N)c1-c1ccccc1)c1ccccc1O,93.1% (active)
20,CCCCc1c(C)c(C#N)c2[nH]c3ccccc3n2c1=O,44.9% (inactive)
21,CCNS(=O)(=O)c1ccc(NC(=O)Cn2cc([N+](=O)[O-])cn2)cc1,25% (inactive)
22,Cc1ccc(-n2ncc3c2CCCC3NC(=O)c2cnccn2)cc1C (stereo not given),37.7% (inactive)
23,O=C(Nc1nnc(SCc2ccc(F)cc2)s1)c1ccccn1,109% (active)
24,c1ccc(-c2csc(Nc3ccc4c(c3)OCCO4)n2)cc1,-211% (inactive)

row,Structure (SMILES),inhibition
1,CC(=O)/C=C/n1c(=S)oc2ccccc21,94.2% (active)
2,COc1ccccc1-c1nnc(SCC(=O)Nc2nc(-c3ccccc3)cs2)n1C,31.2% (inactive)
3,O=C(Nc1ccccc1C(=O)O)c1cccc(NS(=O)(=O)c2ccc(Br)cc2)c1,55.5% (active)
4,COc1ccc(C(=O)CN2C(=O)c3ccccc3S2(=O)=O)cc1,92.1% (active)
5,O=C(c1ccc(Cn2c(=S)[nH]c3ccccc3c2=O)cc1)N1CCN(c2ccccn2)CC1,17.4% (inactive)
6,COc1cc(/C=C2/C(=O)NN(c3ccc(Cl)cc3)C2=O)cc(OC)c1O,9.3% (inactive)
7,Cc1c(CCC(=O)O)c(=O)oc2c(C)c(OCc3ccccc3Cl)ccc12,17.1% (inactive)
8,Cc1ccc(NC(=O)CN(c2ccc(Cl)cc2)S(=O)(=O)c2cc([N+](=O)[O-])ccc2Cl)c(C)c1,-17.7% (inactive)
9,Cc1cccc(NC(=O)CCNC(=O)c2ccc(Br)cc2)c1C,-6.4% (inactive)
10,COc1ccccc1COc1ccc2c(C)c(CCC(=O)O)c(=O)oc2c1C,5.6% (inactive)
11,Cc1ccc(Cl)cc1N1CCN(C(=O)CSc2nnc3n2C(C)(C)Cc2ccccc2-3)CC1,95.1% (active)
12,O=C(CN1C(=O)c2cccnc2Oc2ccc(Cl)cc21)NC1CCCCCC1,25.9% (inactive)
13,Cn1c(=O)c(C(=O)CCl)c(N)n(Cc2ccccc2)c1=O,72.4% (active)
14,Cc1nn(Cc2ccc(Cl)cc2)c(C)c1NC(=O)c1noc2c1CCc1ccccc1-2,105% (active)
15,O=C(CCCN1C(=O)/C(=C/c2ccccc2Cl)SC1=S)NNC(=O)c1ccccc1,-19.2% (inactive)
16,CC(C)CC(=O)/C=C/n1c(=S)oc2ccccc21,76.6% (active)
17,Cc1c(C)c2ccc(OCC(=O)Nc3ccc(N4CCC(C)CC4)cc3)cc2oc1=O,94.7% (active)
18,Oc1c(I)cc(I)c2cccnc12,89% (active)
19,CN(C)c1ccnc2sc3c(=O)n(Cc4ccccc4)cnc3c12,69.1% (active)
20,O=C(NC(Nc1nc2ccc([N+](=O)[O-])cc2s1)(C(F)(F)F)C(F)(F)F)c1ccccc1Cl,85% (active)
21,CCN(CC)S(=O)(=O)c1cccc(C(=O)Nc2nc3cc4c(cc3s2)OCCO4)c1,22% (inactive)
22,COc1ccc(CN(C)S(=O)(=O)c2nnc(NC(=O)c3cccc(F)c3)s2)cc1,29.9% (inactive)
23,C/C(=N\NC(=O)c1cccc(Br)c1)c1ccccn1,98% (active)
24,O=C1CSC(c2cccnc2)N1CCc1ccccn1 (stereo not given),0.7% (inactive)

row,Structure (SMILES),inhibition
1,O=C(Nc1cc(Cl)ccc1-n1cncn1)c1ccc([N+](=O)[O-])s1,34.3% (inactive)
2,C/C(=N\NC(=O)COc1ccccc1-c1ccccc1)c1ccccn1,106% (active)
3,Cc1c(C(=O)Nc2nonc2-c2ccc(F)cc2)oc2ccc(F)cc12,77.4% (active)
4,Oc1nc(Nc2cccc(Cl)c2)sc1/C=C1\C=Nc2ccccc21,-12.4% (inactive)
5,N#CC1=C(N)N2C(=C(C#N)C1c1ccc(Br)cc1)Nc1ccccc12 (stereo not given),86.9% (active)
6,Cn1cc(S(=O)(=O)N2CCc3ccccc32)cc1C(=O)NC(C)(C)C,38.6% (inactive)
7,Cc1nc2ccccc2c2oc(C(=O)NCC3COc4ccccc4O3)cc12 (stereo not given),39.3% (inactive)
8,CC(=O)c1cccc(NS(=O)(=O)c2ccc(NC(=O)N3CCCCC3)cc2)c1,19.3% (inactive)
9,CCC(C)(C)c1ccc(OCCCC[n+]2cccc(C)c2)c(C(C)(C)CC)c1,41.5% (inactive)
10,CCOc1ccc(Nc2nc(N)c3ccccc3n2)cc1,-144% (inactive)
11,COc1cc(/C=C2\SC(=N)N(c3ccc(F)cc3)C2=O)ccc1O,51.1% (active)
12,COc1ccccc1-c1nnc(Nc2nc3c(OC)cccc3s2)o1,27.9% (inactive)
13,COc1ccc(CS(=O)/C(Cl)=C(/Cl)C(=O)Nc2ccc(OC)nc2)cc1 (stereo not given),101% (active)
14,c1ccc(-c2csc3ncnc(NCc4ccccn4)c23)cc1,13.4% (inactive)
15,COc1ccc(OC)c(CCNC(=O)Cn2nc(C)c3c(C)n(-c4ccc(C)cc4)nc3c2=O)c1,69.7% (active)
16,NC(=S)n1[nH]c(-c2ccc([N+](=O)[O-])cc2)c(N=Nc2cccc([N+](=O)[O-])c2)c1=O,86.6% (active)
17,CCN(CC(=O)Nc1ccc([N+](=O)[O-])cc1OC)c1ccccc1,-39% (inactive)
18,COc1ccc(/C=C/c2cc(-c3ccc(C)cc3)o[n+]2C)cc1,30.9% (inactive)
19,Cc1ccccc1CN(CC(=O)Nc1cccc([N+](=O)[O-])c1)S(=O)(=O)c1ccc(Cl)cc1,-15.8% (inactive)
20,COC(=O)N1C(=O)[C@@](Cc2ccccc2)(c2ccccc2)N1C(=O)OC,59.8% (active)
21,CCCc1nc(SCC(=O)Nc2nnc(SCC)s2)c2c(=O)n(C)c(=O)n(C)c2n1,33.2% (inactive)
22,O=C(NC(=S)N1CCN(c2ccc(C(F)(F)F)cc2[N+](=O)[O-])CC1)c1cccs1,101% (active)
23,CCn1c(=O)c([N+](=O)[O-])c(N2CCN(Cc3ccc4c(c3)OCO4)CC2)c2ccccc21,38.9% (inactive)
24,Cc1nc(N2CCN(c3ccccn3)CC2)c2c(C)c(C(=O)N3CCN(c4ccc(F)cc4)CC3)sc2n1,-51.2% (inactive)

row,Structure (SMILES),inhibition
1,O=S(=O)(Nc1nc2ccccc2nc1Cl)c1ccc(Br)cc1,20.8% (inactive)
2,Cc1ccc2c(c1)CCCN2S(=O)(=O)c1cccc(C(=O)Nc2ccccc2C(=O)O)c1,5.4% (inactive)
3,COC(=O)c1ccc(NC(=O)c2ccccc2NS(=O)(=O)c2ccccc2)cc1,32.6% (inactive)
4,CCOc1ccc(/C=C2/Sc3ccc(C(=O)N4CCOCC4)cc3N(C)C2=O)cc1OC,54.9% (active)
5,N#Cc1cccc(NC(=O)Cn2cnc(S(=O)(=O)N3CCc4ccccc43)c2)c1,8.2% (inactive)
6,COc1cccc(N(C(=O)CCl)C(C(=O)NCCc2ccccc2)c2cccs2)c1 (stereo not given),81.5% (active)
7,CCOc1ccc2nc(SCc3ccc(CC(=O)O)cc3)c(C#N)cc2c1,64.6% (active)
8,Cc1cc(C(=O)CN2C(=O)c3ccccc3S2(=O)=O)c(C)n1CC1CCCO1 (stereo not given),96.8% (active)
9,Cc1nc(N)c(C#N)c(-c2cccnc2)c1-c1ccccc1,98.5% (active)
10,Cc1cc(C(=O)CCl)c(C)n1-c1cccc(S(=O)(=O)N2CCOCC2)c1,52.4% (active)
11,O=C(N/N=C/c1cc(Cl)c(O)c(Cl)c1)c1cc2c(ccc3ccccc32)o1,42.9% (inactive)
12,Cc1ccc(S(=O)(=O)Nc2ccccc2/C=N/c2nc3ccccc3n2C)cc1,89.4% (active)
13,CN(CC1CCCO1)S(=O)(=O)c1ccc(C(=O)Nc2nc3cc4c(cc3s2)OCO4)cc1 (stereo not given),69.7% (active)
14,CCOc1cc(/C=C2\CN(C)C/C(=C\c3ccc(O)c(OCC)c3)C2=O)ccc1O,65.5% (active)
15,COc1ccc(CNc2nc3c(c(=O)n(Cc4ccc(Br)cc4)c(=O)n3C)n2C)cc1,15.5% (inactive)
16,O=[N+]([O-])c1nn(-c2ccc3c(c2)OCCO3)n(O)c1=Nc1ccccc1,38% (inactive)
17,Cc1ccccc1C(=O)Nc1ccc(-c2nc3ccc(C(=O)c4ccccc4)cc3[nH]2)cc1,38.3% (inactive)
18,Cc1sc2ncnc(Sc3nnnn3-c3ccc(Cl)cc3)c2c1C,87% (active)
19,CCc1oc2ccccc2c1C(=O)c1cc(Br)c(O)c(Br)c1,71.9% (active)
20,C#Cc1ccc([C@@H]2C=C(C(=O)N3CCN(Cc4ccccc4)CC3)O[C@H](OCCCCO)C2)cc1,61.3% (active)
21,CCCCCCCCCCn1ccc(=N)cc1,83.1% (active)
22,CCCCCCCCC[n+]1cccc2c3ccccc3ccc21,83.9% (active)
23,O=C(Nc1cccc([N+](=O)[O-])c1)c1ccc2ccccc2c1O,32.8% (inactive)
